One sequence from PMC7862700, “An all-to-all approach to the identification of sequence-specific readers for epigenetic DNA modifications on cytosine” can be followed below.

Common to all, as to assay: DAPPL (digital affinity profiling via proximity ligation, sequencing); 10 mM Tris-HCl pH 7.5, 50 mM NaCl, 1 mM DTT, 4% glycerol, room temperature, 30 min; GST-TFs on glutathione beads, 16-mer random dsDNA library, 0.1% formaldehyde crosslink after washing; high values mean tight binding
For test [1], the target named is T1, FEV (Homo sapiens, UniProt Q99581 1-238).
T1 sequence: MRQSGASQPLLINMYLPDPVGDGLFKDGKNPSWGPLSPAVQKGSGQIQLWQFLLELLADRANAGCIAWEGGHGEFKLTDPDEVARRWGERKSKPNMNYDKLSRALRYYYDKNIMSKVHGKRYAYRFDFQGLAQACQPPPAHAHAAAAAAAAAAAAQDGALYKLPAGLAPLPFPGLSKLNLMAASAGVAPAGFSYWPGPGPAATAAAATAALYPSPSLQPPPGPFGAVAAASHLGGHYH
The note with it: protein: recombinant; tags: N-terminal GST; dsDNA, one strand shown. The essentials: (§1)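 Human transcription factors were made in yeast as GST fusions, captured on glutathione beads and barcoded with DNA. With a tag-only sample included, the pool was incubated with 200 nmole of a random double-stranded 16-mer DNA library in Tris/NaCl/DTT/glycerol buffer at room temperature for 30 min, then crosslinked with 0.1% formaldehyde after washing, ligated by proximity, amplified and sequenced. For binding signal, each hexamer's read frequency for a factor is divided by its frequency for the tag-only sample.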

Test [2] concerns the target ETV5 (Homo sapiens, UniProt P41161 1-510). The note with it: protein: recombinant; tags: N-terminal GST; dsDNA, one strand shown. The essentials: as §1
For test [3], the target named is HSF1 (Homo sapiens, UniProt Q00613 1-529). The note with it: protein: recombinant; tags: N-terminal GST; chain copies: 3; dsDNA, one strand shown. The method, boiled down: as §1
HSF1, sequence (Q00613 whole entry): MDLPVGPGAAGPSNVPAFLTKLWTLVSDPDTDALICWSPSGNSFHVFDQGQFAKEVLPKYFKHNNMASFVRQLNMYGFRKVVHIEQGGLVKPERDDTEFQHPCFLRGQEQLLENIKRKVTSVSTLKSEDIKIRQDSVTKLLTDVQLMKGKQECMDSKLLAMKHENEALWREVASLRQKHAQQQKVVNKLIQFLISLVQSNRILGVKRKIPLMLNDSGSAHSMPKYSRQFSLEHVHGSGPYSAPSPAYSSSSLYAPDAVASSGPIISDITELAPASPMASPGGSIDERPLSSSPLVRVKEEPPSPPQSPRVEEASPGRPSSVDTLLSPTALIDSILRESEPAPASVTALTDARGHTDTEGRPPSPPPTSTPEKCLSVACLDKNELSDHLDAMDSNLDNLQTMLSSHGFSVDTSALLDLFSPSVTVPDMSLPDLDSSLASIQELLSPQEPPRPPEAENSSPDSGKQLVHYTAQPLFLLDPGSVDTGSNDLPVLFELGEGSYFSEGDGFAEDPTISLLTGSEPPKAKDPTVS
Test [4] concerns the target T2, SPIC (Homo sapiens, UniProt Q8N5J4 1-248).
T2 sequence: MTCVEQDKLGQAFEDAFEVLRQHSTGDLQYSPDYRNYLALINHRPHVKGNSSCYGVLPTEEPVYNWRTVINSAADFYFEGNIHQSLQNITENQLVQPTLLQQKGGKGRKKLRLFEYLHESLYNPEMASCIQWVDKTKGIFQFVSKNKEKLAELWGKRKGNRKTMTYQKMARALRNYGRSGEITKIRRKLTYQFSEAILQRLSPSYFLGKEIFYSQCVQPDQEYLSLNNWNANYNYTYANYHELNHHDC
The following applies: protein: recombinant; tags: N-terminal GST; dsDNA, one strand shown. The essentials:
as §1

Test [5] concerns the target ELF4 (Homo sapiens, UniProt Q99607 1-663). The following applies: protein: recombinant; tags: N-terminal GST; dsDNA, one strand shown. The method, boiled down:
as §1

Test [6] concerns the target T3, ELK4 (Homo sapiens, UniProt P28324-2 1-405).
T3 sequence: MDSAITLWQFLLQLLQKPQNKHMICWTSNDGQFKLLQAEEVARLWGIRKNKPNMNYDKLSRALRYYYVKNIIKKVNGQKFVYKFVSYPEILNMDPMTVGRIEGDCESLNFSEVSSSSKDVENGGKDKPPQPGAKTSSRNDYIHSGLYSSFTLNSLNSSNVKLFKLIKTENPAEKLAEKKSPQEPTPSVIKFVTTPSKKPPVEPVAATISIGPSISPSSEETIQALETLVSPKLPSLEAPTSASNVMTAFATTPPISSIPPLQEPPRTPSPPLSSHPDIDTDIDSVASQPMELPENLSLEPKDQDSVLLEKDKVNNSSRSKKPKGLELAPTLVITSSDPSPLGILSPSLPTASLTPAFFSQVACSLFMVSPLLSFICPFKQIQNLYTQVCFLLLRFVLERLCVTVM
The note with it: protein: recombinant; tags: N-terminal GST; dsDNA, one strand shown. The essentials:
as §1

Test [7] concerns the target T4, ETV2 (Homo sapiens, UniProt O00321 1-342).
T4 sequence: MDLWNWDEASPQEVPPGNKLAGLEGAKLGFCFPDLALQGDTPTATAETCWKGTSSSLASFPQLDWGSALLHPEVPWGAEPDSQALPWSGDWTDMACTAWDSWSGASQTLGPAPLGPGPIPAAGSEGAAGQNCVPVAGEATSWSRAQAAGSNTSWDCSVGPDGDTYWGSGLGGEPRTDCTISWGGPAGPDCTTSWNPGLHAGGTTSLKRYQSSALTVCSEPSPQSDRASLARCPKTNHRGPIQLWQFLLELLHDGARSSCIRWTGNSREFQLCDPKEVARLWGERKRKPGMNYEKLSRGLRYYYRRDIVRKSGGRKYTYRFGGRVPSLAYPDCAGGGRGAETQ
The note with it: protein: recombinant; tags: N-terminal GST; dsDNA, one strand shown. The essentials:
as §1

The target in test [8] is T5, ELF3 (Homo sapiens, UniProt P78545 1-371).
T5 sequence: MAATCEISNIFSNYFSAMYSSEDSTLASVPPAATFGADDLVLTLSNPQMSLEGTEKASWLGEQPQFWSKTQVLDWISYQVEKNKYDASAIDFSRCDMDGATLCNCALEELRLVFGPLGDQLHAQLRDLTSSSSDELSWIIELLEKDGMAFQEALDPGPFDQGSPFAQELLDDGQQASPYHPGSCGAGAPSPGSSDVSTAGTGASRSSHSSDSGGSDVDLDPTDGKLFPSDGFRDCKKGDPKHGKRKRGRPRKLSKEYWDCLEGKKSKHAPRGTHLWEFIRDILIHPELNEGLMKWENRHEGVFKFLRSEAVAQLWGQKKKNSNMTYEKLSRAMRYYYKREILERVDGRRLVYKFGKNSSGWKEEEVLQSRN
The following applies: protein: recombinant; tags: N-terminal GST; dsDNA, one strand shown. The essentials:
as §1

Test [9] concerns the target CRX (Homo sapiens, UniProt O43186 1-299). The following applies: protein: recombinant; tags: N-terminal GST; dsDNA, one strand shown. The method, boiled down:
as §1

In test [10] the target is ETV1 (Homo sapiens, UniProt P50549 1-477). The note with it: protein: recombinant; tags: N-terminal GST; dsDNA, one strand shown. The method, boiled down: as §1
ETV1, sequence (P50549 whole entry): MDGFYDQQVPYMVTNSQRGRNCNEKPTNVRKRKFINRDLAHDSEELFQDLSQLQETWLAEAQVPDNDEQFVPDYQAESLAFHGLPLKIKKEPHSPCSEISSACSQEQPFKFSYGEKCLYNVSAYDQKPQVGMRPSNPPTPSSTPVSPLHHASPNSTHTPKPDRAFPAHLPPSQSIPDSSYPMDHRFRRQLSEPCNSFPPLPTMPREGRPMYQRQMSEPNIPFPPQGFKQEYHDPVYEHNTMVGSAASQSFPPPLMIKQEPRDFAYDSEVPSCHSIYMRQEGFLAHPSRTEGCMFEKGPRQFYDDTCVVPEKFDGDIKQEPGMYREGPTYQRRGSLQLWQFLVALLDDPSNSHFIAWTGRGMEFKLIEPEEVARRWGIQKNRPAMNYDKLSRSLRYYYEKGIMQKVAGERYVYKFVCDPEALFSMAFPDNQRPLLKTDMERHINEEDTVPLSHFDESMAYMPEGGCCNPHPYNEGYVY
Test [11] has as its target T6, ERF (Homo sapiens, UniProt P50548 1-548).
T6 sequence: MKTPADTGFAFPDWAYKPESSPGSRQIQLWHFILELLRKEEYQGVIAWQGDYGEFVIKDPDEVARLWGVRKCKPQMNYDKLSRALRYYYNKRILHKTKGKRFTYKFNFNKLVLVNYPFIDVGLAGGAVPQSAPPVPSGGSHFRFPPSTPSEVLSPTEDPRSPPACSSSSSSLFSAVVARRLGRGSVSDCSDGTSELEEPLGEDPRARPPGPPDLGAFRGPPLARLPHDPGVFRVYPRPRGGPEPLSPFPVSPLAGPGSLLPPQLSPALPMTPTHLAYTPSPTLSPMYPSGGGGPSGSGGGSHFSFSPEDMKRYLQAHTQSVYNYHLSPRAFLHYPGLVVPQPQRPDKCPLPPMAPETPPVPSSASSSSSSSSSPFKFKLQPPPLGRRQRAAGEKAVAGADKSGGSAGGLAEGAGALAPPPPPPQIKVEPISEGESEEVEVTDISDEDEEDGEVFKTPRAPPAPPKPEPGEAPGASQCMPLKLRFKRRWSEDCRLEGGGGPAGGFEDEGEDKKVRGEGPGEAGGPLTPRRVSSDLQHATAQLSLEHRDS
The note with it: protein: recombinant; tags: N-terminal GST; dsDNA, one strand shown. The method, boiled down:
as §1

For test [12], the target named is T7, ETV3L (Homo sapiens, UniProt Q6ZN32 1-361).
T7 sequence: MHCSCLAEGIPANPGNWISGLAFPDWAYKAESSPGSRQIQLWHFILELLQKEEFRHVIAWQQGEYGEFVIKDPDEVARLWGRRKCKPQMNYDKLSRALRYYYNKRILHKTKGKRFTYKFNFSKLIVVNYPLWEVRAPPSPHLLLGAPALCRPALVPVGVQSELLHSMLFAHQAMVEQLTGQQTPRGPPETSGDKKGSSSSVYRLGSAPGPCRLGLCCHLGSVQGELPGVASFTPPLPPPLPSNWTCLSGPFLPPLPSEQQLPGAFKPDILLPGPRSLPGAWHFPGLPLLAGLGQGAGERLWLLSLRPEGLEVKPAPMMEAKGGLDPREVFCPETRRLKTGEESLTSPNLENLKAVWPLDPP
The following applies: protein: recombinant; tags: N-terminal GST; dsDNA, one strand shown. The method, boiled down:
as §1

Test [13] has as its target T8, ETS2 (Homo sapiens, UniProt P15036 1-469).
T8 sequence: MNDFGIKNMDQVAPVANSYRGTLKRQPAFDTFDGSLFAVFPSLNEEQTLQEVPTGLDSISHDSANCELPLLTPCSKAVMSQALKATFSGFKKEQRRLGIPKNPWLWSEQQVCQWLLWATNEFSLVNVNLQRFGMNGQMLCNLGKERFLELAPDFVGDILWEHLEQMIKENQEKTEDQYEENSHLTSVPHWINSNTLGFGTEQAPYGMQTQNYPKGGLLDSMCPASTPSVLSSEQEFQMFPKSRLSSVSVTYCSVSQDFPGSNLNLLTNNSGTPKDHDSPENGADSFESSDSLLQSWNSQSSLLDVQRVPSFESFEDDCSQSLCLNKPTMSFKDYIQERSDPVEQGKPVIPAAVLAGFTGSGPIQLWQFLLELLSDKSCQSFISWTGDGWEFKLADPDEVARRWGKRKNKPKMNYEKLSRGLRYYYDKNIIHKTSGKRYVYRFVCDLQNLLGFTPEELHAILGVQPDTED
The following applies: protein: recombinant; tags: N-terminal GST; dsDNA, one strand shown. The method, boiled down:
as §1

Test [14] concerns the target T9, SPDEF (Homo sapiens, UniProt O95238 1-335).
T9 sequence: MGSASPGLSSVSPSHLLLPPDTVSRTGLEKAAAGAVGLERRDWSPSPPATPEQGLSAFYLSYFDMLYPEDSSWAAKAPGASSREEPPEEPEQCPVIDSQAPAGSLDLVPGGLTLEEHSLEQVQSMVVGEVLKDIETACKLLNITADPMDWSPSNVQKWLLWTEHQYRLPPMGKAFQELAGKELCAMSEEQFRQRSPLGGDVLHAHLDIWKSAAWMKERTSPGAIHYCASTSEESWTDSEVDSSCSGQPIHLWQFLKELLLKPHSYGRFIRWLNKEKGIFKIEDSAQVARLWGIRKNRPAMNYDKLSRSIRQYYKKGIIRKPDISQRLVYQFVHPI
The note with it: protein: recombinant; tags: N-terminal GST; dsDNA, one strand shown. The method, boiled down:
as §1

Test [15] deals with T10, ETV7 (Homo sapiens, UniProt Q9Y603 1-341).
T10 sequence: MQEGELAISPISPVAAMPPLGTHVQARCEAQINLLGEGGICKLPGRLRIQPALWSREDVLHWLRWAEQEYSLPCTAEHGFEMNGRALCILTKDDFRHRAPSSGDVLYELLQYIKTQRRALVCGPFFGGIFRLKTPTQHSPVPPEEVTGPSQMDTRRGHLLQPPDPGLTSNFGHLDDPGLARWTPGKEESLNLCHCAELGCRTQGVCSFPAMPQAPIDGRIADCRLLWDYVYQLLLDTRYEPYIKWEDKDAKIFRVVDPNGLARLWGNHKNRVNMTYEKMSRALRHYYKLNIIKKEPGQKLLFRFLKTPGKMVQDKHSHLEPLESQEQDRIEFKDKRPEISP
The note with it: protein: recombinant; tags: N-terminal GST; dsDNA, one strand shown. The essentials: as §1

Test [16] concerns the target T11, ELF5 (Homo sapiens, UniProt Q9UKW6-2 1-255).
T11 sequence: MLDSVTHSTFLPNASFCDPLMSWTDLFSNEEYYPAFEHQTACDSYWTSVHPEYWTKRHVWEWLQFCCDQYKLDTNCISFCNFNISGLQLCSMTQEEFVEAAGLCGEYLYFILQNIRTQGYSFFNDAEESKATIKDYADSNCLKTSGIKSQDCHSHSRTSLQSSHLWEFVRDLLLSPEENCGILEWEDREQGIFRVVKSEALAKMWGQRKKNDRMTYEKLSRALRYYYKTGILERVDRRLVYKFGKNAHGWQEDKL
The following applies: protein: recombinant; tags: N-terminal GST; dsDNA, one strand shown. The essentials:
as §1

Test [17] addresses T12, ETV3 (Homo sapiens, UniProt P41162-2 1-143).
T12 sequence: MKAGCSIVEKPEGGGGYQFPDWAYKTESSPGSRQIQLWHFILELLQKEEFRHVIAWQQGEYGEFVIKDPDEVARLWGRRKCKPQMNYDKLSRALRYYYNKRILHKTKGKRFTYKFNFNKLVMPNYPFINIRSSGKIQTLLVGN
The note with it: protein: recombinant; tags: N-terminal GST; dsDNA, one strand shown. The method, boiled down:
as §1

Test [18] addresses ETV6 (Homo sapiens, UniProt P41212 1-452). The following applies: protein: recombinant; tags: N-terminal GST; dsDNA, one strand shown. The essentials: as §1

CRX, sequence (O43186 whole entry): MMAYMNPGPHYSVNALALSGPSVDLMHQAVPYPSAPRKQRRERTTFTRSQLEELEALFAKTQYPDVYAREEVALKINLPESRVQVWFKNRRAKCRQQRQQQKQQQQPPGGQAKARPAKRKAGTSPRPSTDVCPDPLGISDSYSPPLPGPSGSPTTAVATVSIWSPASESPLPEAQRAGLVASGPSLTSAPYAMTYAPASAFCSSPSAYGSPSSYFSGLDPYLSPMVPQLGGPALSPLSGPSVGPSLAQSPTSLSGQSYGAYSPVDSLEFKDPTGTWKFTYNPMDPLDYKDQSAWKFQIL
ELF4, sequence (Q99607 whole entry): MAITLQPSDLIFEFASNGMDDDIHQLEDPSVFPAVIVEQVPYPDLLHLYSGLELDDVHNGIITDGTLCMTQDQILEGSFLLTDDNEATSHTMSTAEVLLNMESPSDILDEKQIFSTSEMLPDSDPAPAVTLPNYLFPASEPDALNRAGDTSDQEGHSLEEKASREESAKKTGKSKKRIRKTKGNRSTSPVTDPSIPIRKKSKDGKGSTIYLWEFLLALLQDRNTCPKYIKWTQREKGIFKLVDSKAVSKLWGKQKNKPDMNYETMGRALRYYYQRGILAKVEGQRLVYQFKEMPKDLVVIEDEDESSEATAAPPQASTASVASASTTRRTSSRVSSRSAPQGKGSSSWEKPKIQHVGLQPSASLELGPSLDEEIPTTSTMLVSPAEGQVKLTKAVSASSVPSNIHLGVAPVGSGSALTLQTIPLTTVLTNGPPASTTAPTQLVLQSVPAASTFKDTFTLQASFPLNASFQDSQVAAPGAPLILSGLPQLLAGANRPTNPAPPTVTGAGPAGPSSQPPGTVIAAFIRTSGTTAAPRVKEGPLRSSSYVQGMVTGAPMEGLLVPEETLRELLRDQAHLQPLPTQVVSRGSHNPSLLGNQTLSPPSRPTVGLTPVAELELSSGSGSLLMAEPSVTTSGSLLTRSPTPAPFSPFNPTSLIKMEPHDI
ETV6, sequence (P41212 whole entry): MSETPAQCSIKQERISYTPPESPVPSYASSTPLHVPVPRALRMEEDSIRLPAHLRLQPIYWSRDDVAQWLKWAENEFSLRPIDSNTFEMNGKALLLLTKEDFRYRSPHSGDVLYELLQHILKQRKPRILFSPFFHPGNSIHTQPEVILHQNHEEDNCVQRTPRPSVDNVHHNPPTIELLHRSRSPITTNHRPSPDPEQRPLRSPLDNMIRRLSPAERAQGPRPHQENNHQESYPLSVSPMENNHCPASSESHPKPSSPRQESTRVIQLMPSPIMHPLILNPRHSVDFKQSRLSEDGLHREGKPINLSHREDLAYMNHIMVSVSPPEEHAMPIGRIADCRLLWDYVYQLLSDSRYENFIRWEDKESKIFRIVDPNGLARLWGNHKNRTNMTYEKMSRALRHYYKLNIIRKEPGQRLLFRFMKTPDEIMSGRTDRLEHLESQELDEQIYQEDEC
ETV5, sequence (P41161 whole entry): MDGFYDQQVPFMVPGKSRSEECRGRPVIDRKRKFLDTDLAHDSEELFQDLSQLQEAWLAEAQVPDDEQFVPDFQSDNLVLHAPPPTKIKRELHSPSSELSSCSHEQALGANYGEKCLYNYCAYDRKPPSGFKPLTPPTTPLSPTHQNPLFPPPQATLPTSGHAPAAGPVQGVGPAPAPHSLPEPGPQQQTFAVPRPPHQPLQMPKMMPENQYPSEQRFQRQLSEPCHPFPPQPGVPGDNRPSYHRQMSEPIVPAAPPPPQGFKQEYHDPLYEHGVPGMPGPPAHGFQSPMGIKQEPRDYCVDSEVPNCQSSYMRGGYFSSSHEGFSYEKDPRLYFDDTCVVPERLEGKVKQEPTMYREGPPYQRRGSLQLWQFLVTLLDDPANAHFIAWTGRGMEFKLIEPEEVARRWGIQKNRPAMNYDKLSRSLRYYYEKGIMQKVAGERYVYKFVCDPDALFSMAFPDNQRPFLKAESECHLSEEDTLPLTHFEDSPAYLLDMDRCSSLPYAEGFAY

Take GTATCT: the binding signal is 1.14 fold enrichment (6-mer frequency, TF over GST control) in [1]; 1.11 fold enrichment (6-mer frequency, TF over GST control) in test [2]; 1.15 fold enrichment (6-mer frequency, TF over GST control) in test [3]; 1.15 fold enrichment (6-mer frequency, TF over GST control) in test [4]; 1.14 fold enrichment (6-mer frequency, TF over GST control) in test [5]; 1.22 fold enrichment (6-mer frequency, TF over GST control) in test [6]. Moreover, the binding signal was 1.23 fold enrichment (6-mer frequency, TF over GST control) in [7]; 1.26 fold enrichment (6-mer frequency, TF over GST control) in test [8]; 1.02 fold enrichment (6-mer frequency, TF over GST control) in [9]; 1.15 fold enrichment (6-mer frequency, TF over GST control) in test [10]; 1.16 fold enrichment (6-mer frequency, TF over GST control) in test [11]; 1.16 fold enrichment (6-mer frequency, TF over GST control) in test [12]. Further, the binding signal in test [13] is 1.05 fold enrichment (6-mer frequency, TF over GST control); in test [14], 1.14 fold enrichment (6-mer frequency, TF over GST control); in [15], 1.14 fold enrichment (6-mer frequency, TF over GST control); in test [16] it was 1.18 fold enrichment (6-mer frequency, TF over GST control); in test [17] it was 1.13 fold enrichment (6-mer frequency, TF over GST control); in test [18], 1.19 fold enrichment (6-mer frequency, TF over GST control).
